{"source": "PubChem BioAssay (EPA / NIEHS)", "note": "The source made the active and inactive calls. How the source made its calls: active means hit-call score of the fitted dose curve at least 0.9, where 1 is the maximum; inactive means score below 0.9."}
{"read-out": "Cytochrome P450 (CYP2B6), CYP2B6 (gene 1555)", "test": "LTEA_HepaRG_CYP2B6: Life Technologies and Expression Analysis (LTEA) Assay for Cytochrome P450 (CYP2B6) using HepaRG (AID 2283481)", "conditions": "mRNA level, 48 h; actives raise or lower the signal", "outline": "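Read-out is CYP2B6 mRNA by TaqMan qRT-PCR, normalized to three housekeeping genes and fitted bidirectionally against 0.5% DMSO baseline. Human HepaRG cells received test chemicals for 48 h, top concentration 100 uM, half-log dilutions.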"}
{"smiles": "Cc1cccc([N+](=O)[O-])c1C", "outcome": "inactive"}
{"smiles": "CCCc1cc(=O)[nH]c(=S)[nH]1", "outcome": "inactive"}
{"smiles": "O=c1[nH]cc(F)c(=O)[nH]1", "outcome": "inactive"}
{"smiles": "CC1=C(/C=C/C(C)=C/C=C/C(C)=C/CO)C(C)(C)CCC1", "AC50": "26.7 µM (active)"}
{"smiles": "Cc1ccc(C)c(O)c1C", "outcome": "inactive"}
{"smiles": "CNCc1cc(F)ccc1Oc1ccc(Cl)c(Cl)c1", "outcome": "inactive"}
{"smiles": "Cc1cc(NC(=O)C(=O)O)cc(C)c1Oc1ccc(O)c2c1CCC2", "AC50": "0.00316 µM (active)"}
{"smiles": "Clc1cc(Cl)c(Cl)cc1Cl", "outcome": "inactive"}
{"smiles": "FC(F)(F)C(F)(F)C(F)(F)C(F)(F)C(F)(F)C(F)(F)CCI", "outcome": "inactive"}
{"smiles": "COc1cc(C=O)ccc1O", "outcome": "inactive"}
{"smiles": "Oc1ccc2ccccc2c1N=Nc1ccccc1", "AC50": "31.5 µM (active)"}
{"smiles": "NS(=O)(=O)c1cc2c(cc1Cl)NCNS2(=O)=O", "outcome": "inactive"}
{"smiles": "Cc1ccc2ncccc2c1", "AC50": "13.2 µM (active)"}
{"smiles": "CCCCCCCCCCCCCCCC", "outcome": "inactive"}
{"smiles": "Cc1oc(-c2ccccc2)nc1CCOc1cccc2c1ccn2CCC(=O)O", "AC50": "88.5 µM (active)"}
{"smiles": "Cc1c(C(=O)O)c(O)cc2c1C(=O)c1c(O)c([C@@H]3O[C@H](CO)[C@@H](O)[C@H](O)[C@H]3O)c(O)c(O)c1C2=O", "outcome": "inactive"}
{"smiles": "CCCCc1ccc2c(n1)[C@@H](c1ccc(OC)cc1C[C@H](C)C(=O)O)[C@H](C(=O)O)[C@H]2c1ccc2c(c1)OCO2", "outcome": "inactive"}
{"smiles": "Oc1ccc2c(c1)OC[C@@H](N1CCC(O)(c3ccc(F)cc3)CC1)[C@H]2O", "outcome": "inactive"}
{"smiles": "CCCCCCCCCCC", "outcome": "inactive"}
{"smiles": "Cc1cccc(C)c1O", "outcome": "inactive"}
{"smiles": "CCOC(=O)CCC(=O)OCC", "AC50": "19.3 µM (active)"}
{"smiles": "C=CCOC(=O)c1ccccc1C(=O)OCC=C", "outcome": "inactive"}
{"smiles": "Cc1ccc(C)c(C)c1", "outcome": "inactive"}
{"smiles": "NCCO", "outcome": "inactive"}
{"smiles": "c1cc(-c2ccncc2)ccn1", "outcome": "inactive"}
{"smiles": "Cc1ccccc1Cl", "outcome": "inactive"}
{"smiles": "CCCCCCCCCCCCCCCCCC(=O)O", "outcome": "inactive"}
{"smiles": "CCCCCC(=O)O", "outcome": "inactive"}
{"smiles": "C1CCC(SSC2CCCCC2)CC1", "outcome": "inactive"}
{"read-out": "Cytochrome P450 2C19 (Homo sapiens) (UniProt P33261)", "test": "LTEA_HepaRG_CYP2C19: Life Technologies and Expression Analysis (LTEA) Assay for CYP2C19 using HepaRG (AID 2283482)", "conditions": "mRNA level, 48 h; actives raise or lower the signal", "outline": "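HepaRG, 48 h chemical exposure, 8-pt half-log series from 100 uM in 0.5% DMSO, duplicates. Readout: CYP2C19 mRNA by TaqMan qRT-PCR, housekeeping-normalized. Bidirectional fit vs DMSO baseline; phenobarbital 1mM as induction control.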"}
{"smiles": "Cc1cccc([N+](=O)[O-])c1C", "outcome": "inactive"}
{"smiles": "CCCc1cc(=O)[nH]c(=S)[nH]1", "outcome": "inactive"}
{"smiles": "O=c1[nH]cc(F)c(=O)[nH]1", "outcome": "inactive"}
{"smiles": "CC1=C(/C=C/C(C)=C/C=C/C(C)=C/CO)C(C)(C)CCC1", "AC50": "43.5 µM (active)"}
{"smiles": "Cc1ccc(C)c(O)c1C", "outcome": "inactive"}
{"smiles": "CNCc1cc(F)ccc1Oc1ccc(Cl)c(Cl)c1", "AC50": "94 µM (active)"}
{"smiles": "Cc1cc(NC(=O)C(=O)O)cc(C)c1Oc1ccc(O)c2c1CCC2", "AC50": "0.618 µM (active)"}
{"smiles": "Clc1cc(Cl)c(Cl)cc1Cl", "outcome": "inactive"}
{"smiles": "FC(F)(F)C(F)(F)C(F)(F)C(F)(F)C(F)(F)C(F)(F)CCI", "outcome": "inactive"}
{"smiles": "COc1cc(C=O)ccc1O", "outcome": "inactive"}
{"smiles": "Oc1ccc2ccccc2c1N=Nc1ccccc1", "AC50": "9.92 µM (active)"}
{"smiles": "NS(=O)(=O)c1cc2c(cc1Cl)NCNS2(=O)=O", "outcome": "inactive"}
{"smiles": "Cc1ccc2ncccc2c1", "outcome": "inactive"}
{"smiles": "CCCCCCCCCCCCCCCC", "outcome": "inactive"}
{"smiles": "Cc1oc(-c2ccccc2)nc1CCOc1cccc2c1ccn2CCC(=O)O", "AC50": "83.4 µM (active)"}
{"smiles": "Cc1c(C(=O)O)c(O)cc2c1C(=O)c1c(O)c([C@@H]3O[C@H](CO)[C@@H](O)[C@H](O)[C@H]3O)c(O)c(O)c1C2=O", "outcome": "inactive"}
{"smiles": "CCCCc1ccc2c(n1)[C@@H](c1ccc(OC)cc1C[C@H](C)C(=O)O)[C@H](C(=O)O)[C@H]2c1ccc2c(c1)OCO2", "outcome": "inactive"}
{"smiles": "Oc1ccc2c(c1)OC[C@@H](N1CCC(O)(c3ccc(F)cc3)CC1)[C@H]2O", "outcome": "inactive"}
{"smiles": "CCCCCCCCCCC", "outcome": "inactive"}
{"smiles": "Cc1cccc(C)c1O", "outcome": "inactive"}
{"smiles": "CCOC(=O)CCC(=O)OCC", "outcome": "inactive"}
{"smiles": "C=CCOC(=O)c1ccccc1C(=O)OCC=C", "outcome": "inactive"}
{"smiles": "Cc1ccc(C)c(C)c1", "outcome": "inactive"}
{"smiles": "NCCO", "outcome": "inactive"}
{"smiles": "c1cc(-c2ccncc2)ccn1", "outcome": "inactive"}
{"smiles": "Cc1ccccc1Cl", "outcome": "inactive"}
{"smiles": "CCCCCCCCCCCCCCCCCC(=O)O", "outcome": "inactive"}
{"smiles": "CCCCCC(=O)O", "outcome": "inactive"}
{"smiles": "C1CCC(SSC2CCCCC2)CC1", "outcome": "inactive"}
{"read-out": "CYP2C8 (gene 1558)", "test": "LTEA_HepaRG_CYP2C8: Life Technologies and Expression Analysis (LTEA) Assay for CYP2C8 using HepaRG (AID 2283483)", "conditions": "mRNA level, 48 h; actives raise or lower the signal", "outline": "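This is a transcriptional endpoint in HepaRG cultures: 48 h exposure, highest concentration 100 uM. CYP2C8 mRNA is quantified by TaqMan qRT-PCR.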"}
{"smiles": "Cc1cccc([N+](=O)[O-])c1C", "outcome": "inactive"}
{"smiles": "CCCc1cc(=O)[nH]c(=S)[nH]1", "outcome": "inactive"}
{"smiles": "O=c1[nH]cc(F)c(=O)[nH]1", "outcome": "inactive"}
{"smiles": "CC1=C(/C=C/C(C)=C/C=C/C(C)=C/CO)C(C)(C)CCC1", "AC50": "52.2 µM (active)"}
{"smiles": "Cc1ccc(C)c(O)c1C", "outcome": "inactive"}
{"smiles": "CNCc1cc(F)ccc1Oc1ccc(Cl)c(Cl)c1", "outcome": "inactive"}
{"smiles": "Cc1cc(NC(=O)C(=O)O)cc(C)c1Oc1ccc(O)c2c1CCC2", "outcome": "inactive"}
{"smiles": "Clc1cc(Cl)c(Cl)cc1Cl", "outcome": "inactive"}
{"smiles": "FC(F)(F)C(F)(F)C(F)(F)C(F)(F)C(F)(F)C(F)(F)CCI", "outcome": "inactive"}
{"smiles": "COc1cc(C=O)ccc1O", "outcome": "inactive"}
{"smiles": "Oc1ccc2ccccc2c1N=Nc1ccccc1", "AC50": "9.55 µM (active)"}
{"smiles": "NS(=O)(=O)c1cc2c(cc1Cl)NCNS2(=O)=O", "outcome": "inactive"}
{"smiles": "Cc1ccc2ncccc2c1", "outcome": "inactive"}
{"smiles": "CCCCCCCCCCCCCCCC", "outcome": "inactive"}
{"smiles": "Cc1oc(-c2ccccc2)nc1CCOc1cccc2c1ccn2CCC(=O)O", "AC50": "80.5 µM (active)"}
{"smiles": "Cc1c(C(=O)O)c(O)cc2c1C(=O)c1c(O)c([C@@H]3O[C@H](CO)[C@@H](O)[C@H](O)[C@H]3O)c(O)c(O)c1C2=O", "outcome": "inactive"}
{"smiles": "CCCCc1ccc2c(n1)[C@@H](c1ccc(OC)cc1C[C@H](C)C(=O)O)[C@H](C(=O)O)[C@H]2c1ccc2c(c1)OCO2", "outcome": "inactive"}
{"smiles": "Oc1ccc2c(c1)OC[C@@H](N1CCC(O)(c3ccc(F)cc3)CC1)[C@H]2O", "outcome": "inactive"}
{"smiles": "CCCCCCCCCCC", "outcome": "inactive"}
{"smiles": "Cc1cccc(C)c1O", "outcome": "inactive"}
{"smiles": "CCOC(=O)CCC(=O)OCC", "outcome": "inactive"}
{"smiles": "C=CCOC(=O)c1ccccc1C(=O)OCC=C", "outcome": "inactive"}
{"smiles": "Cc1ccc(C)c(C)c1", "outcome": "inactive"}
{"smiles": "NCCO", "outcome": "inactive"}
{"smiles": "c1cc(-c2ccncc2)ccn1", "outcome": "inactive"}
{"smiles": "Cc1ccccc1Cl", "outcome": "inactive"}
{"smiles": "CCCCCCCCCCCCCCCCCC(=O)O", "outcome": "inactive"}
{"smiles": "CCCCCC(=O)O", "outcome": "inactive"}
{"smiles": "C1CCC(SSC2CCCCC2)CC1", "outcome": "inactive"}
